The text below walks through data of the supplement of paper PMC11219838.

Each structure is given as a SMILES string. Unmarked numbers belong to inactive results.

For this experiment, the system named is Caenorhabditis elegans L1 (N2). The experiment is described as follows: survival and reproduction score of C. elegans L1 (0: 0-10 living worms, 1: 11-20, 2: 21-50, 3: >50, 4: overgrown) (score 0-4); higher = more worms, less nematicidal, active = 1 or less; extreme values may be limits of the assay. Particulars: 60 µM; 6 days; temperature: 20 °C. Put shortly:
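Compound was pinned to a final 60 µM (0.6% v/v DMSO) into 96-well wells, each holding about 20 synchronized C. elegans N2 L1s and E. coli HB101 in liquid NGM. After 6 days of shaking at 200 rpm and 20 °C in sealed plates, the worms in each well were examined. The ordinal readout of survival and reproduction, based on living worms per well, was assessed under a dissection microscope. On this scale 0 meant 0–10 worms and 4 meant overgrown, starved wells, and two biological replicates were averaged.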
As to `Brc1cccc(-c2nc(-c3cccnc3)no2)c1`, the “survival and reproduction score” value is 4.
The figure for `Brc1ccccc1-c1nc(-c2ccc3c(c2)OCO3)no1` is 4; for `COc1ccc(Cl)cc1NC(=O)CSc1nnc(-c2ccc(C)cc2)o1` it is 4; for `O=C(CSc1nnc(-c2ccccc2)o1)Nc1ccc2ccccc2c1` it is 4.
The figure for `Cc1ccc(C)c(-c2nc(-c3cccnc3)no2)c1` is 0 (active); for `O=C(Nc1ccccc1-c1nc(-c2cccnc2)no1)c1ccccc1Cl` it is 4; for `Brc1ccc(-c2noc(COc3ccc4c(c3)OCO4)n2)cc1` it is 4.
The figure for `Clc1ccccc1-c1nc(-c2ccc3c(c2)OCO3)no1` is 4; for `CCOc1ccccc1-c1nnc(SCC(=O)NC(C)CC)o1` (centres undefined) it is 4; for `Cc1cccc(OCc2nc(-c3ccccc3)no2)c1` it is 1.5.
On to `O=C(CSc1nnc(-c2ccc(Cl)cc2)o1)Nc1ccc(F)cc1`, for which the “survival and reproduction score” value is 4.
The value for `Cc1cccc(-c2noc(-c3cccc(Cl)c3)n2)c1` was 4.
The figure for `Cn1c(SCc2nc(-c3ccc(Br)cc3)no2)nnc1-c1ccco1` is 4; for `CC(=O)c1c(C)cc(C)c(CSc2nnc(-c3ccco3)o2)c1C` it is 4.
Take `COc1ccccc1-c1nnc(SCc2ccc(C#N)cc2)o1`: the “survival and reproduction score” value is 4.
The value for `COc1ccccc1CC(=O)Nc1ccc(-c2noc(-c3ccccc3C)n2)cc1` was 4; that for `Cc1cccc(-c2noc(COc3ccccc3Cl)n2)c1` was 4; that for `Cc1cc(OCc2nc(-c3ccccn3)no2)c(C)cc1Br` was 4.
The figure for `Cc1cc(C)c(C)c(OCc2nc(-c3ccccc3)no2)c1` is 4; for `CC(C)c1ccc(OCc2nc(-c3ccncc3)no2)c(Br)c1` it is 4.
Turning to `Cc1csc(NC(=O)CSc2nnc(-c3ccccc3Cl)o2)n1`, the “survival and reproduction score” value was 4.
The value for `O=C(Nc1ccccc1-c1nc(-c2ccncc2)no1)c1cccc(Cl)c1` was 4.
The value for `Cc1ccc(-c2noc(COc3ccccc3C)n2)cc1` was 4; that for `CCCCCSc1nnc(-c2ccc(Cl)cc2Cl)o1` was 2; that for `Cc1ccc(OCc2nc(-c3ccccc3Cl)no2)cc1C` was 2.
The figure for `O=C(CSc1nnc(-c2ccco2)o1)Nc1cccc(C(F)(F)F)c1` is 4; for `CCOc1ccc(-c2nc(-c3ccccc3)no2)cc1` it is 4.
With `Cc1ccc(-c2noc(-c3ccc(Cl)cc3)n2)cc1`, the “survival and reproduction score” value was 4.
Take `O=C(CSc1nnc(-c2cccc(F)c2)o1)Nc1ccccc1C(=O)c1ccccc1`: the “survival and reproduction score” value was 4.
The value for `COc1ccc(OCc2nc(-c3cccc(Br)c3)no2)cc1` was 4; that for `CCc1ccc(OCc2nc(-c3cccc(OC)c3)no2)cc1` was 4; that for `CCCSc1nnc(-c2ccc(Cl)cc2Cl)o1` was 0 (active).
The value for `COc1ccc(-c2nnc(SCC(=O)N3CC(C)CC(C)C3)o2)cc1` (centres undefined) was 4.
The value for `Cc1cc(C)c(NC(=O)CSc2nnc(-c3ccc(Br)cc3)o2)c(C)c1` was 4.
For `CC(C)Oc1cccc(-c2nc(-c3ccccn3)no2)c1`, the “survival and reproduction score” value is 4.
The value for `COc1cccc(-c2noc(COc3ccccc3Cl)n2)c1` was 4; that for `COc1cccc(-c2noc(COc3ccc(C)cc3C)n2)c1` was 4.
The value for `CCOc1nc(-c2ccccc2)ccc1-c1noc(CC)n1` was 4; that for `O=C(CSc1nnc(-c2ccncc2)o1)Nc1ccc(Cl)cc1Cl` was 4.
